From PubChem BioAssay
This is a sample that favours compounds with a hit; in the whole collection about 12% have one here.
TDP1 block: inhibitors of human tyrosyl-DNA phosphodiesterase TDP1 | Q9NUW8 | recombinant TDP1, AlphaScreen DNA substrate cleavage | Potency, µM (titrated, usually from 130 µM), for the others: at the highest dose activity change, negative = inhibition, actives largely listed as inhibitors | hit rate 0.28% among 350,000; note: % is set by controls: 0 for no effect and ±100 for the full control effect; nearly all actives have a fitted effect of over 40% in size
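Here, a 5' biotin and 3' phosphotyrosine-FITC DNA oligonucleotide reports Tdp1 activity: intact substrate bridges AlphaScreen beads, while cleavage leaves a 3' phosphate and drops signal. All incubations at room temperature.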
JMJD2A Tudor inh: inhibitors of human JMJD2A Tudor domain | O75164 | AlphaScreen JMJD2A-Tudor / H3K4me3 peptide binding | Potency, µM (titrated, usually from 114 µM), for the others: at the top dose activity change, negative = inhibition, actives largely listed as inhibitors | hit rate 4.4% among 390,000 | AID 504339; note: % is set by controls: 0 for no effect and ±100 for the full control effect; nearly all actives have a fitted effect of over 50% in size
BAZ2B inh: blocks human BAZ2B. AlphaScreen BAZ2B-H3K14Ac peptide displacement. hit rate 4.4% among 360,000. Q9UIF8. Potency, µM (series often up to 114 µM), for inactives: at the highest dose activity change, negative = inhibition, usual class: inhibitors. AID 504333; note: % is set by controls: 0 for no effect and ±100 for the full control effect; nearly all actives have a fitted effect of over 60% in size
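In this displacement format the biotinylated H3(5-23) peptide acetylated at Lys14 serves as ligand at 50 nM, with BAZ2B at 50 nM in PBS pH 7.4 containing 0.01% Tween-20. Donor and acceptor beads are 10 ug/mL final.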
Sfp PPTase inh: Sfp phosphopantetheinyl transferase inhibition. Biochemical Sfp PPTase activity, qHTS. Potency, µM, for the others: largest response in the series, negative = inhibition, actives largely listed as inhibitors. hit rate 3.5% among 310,000. AID 1490;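 note: the enzyme is Sfp with the accession as filed and its product quenches rhodamine fluorescence; 0% = enzyme reaction without inhibitor and -100% = no enzyme wells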
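After 15 min at room temperature with compound, 15 nM Sfp received 5 uM rhodamine-CoA plus 12.5 uM BHQ-2-ybbR (50 mM Hepes pH 7.6, 10 mM MgCl2). Rate came from the fluorescence difference over 30 min, ex 525/em 598 nm.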
G9a block: inhibitors of human histone lysine methyltransferase G9a; Potency, µM (doses to about 102 µM), for the others: at the top dose activity, negative = inhibition, usual class: inhibitors; G9a H3K9 monomethylation, AlphaScreen, 2 h; AID 504332; hit rate 8.8% among 350,000; Q96KQ7; note: % is set by controls: 0 for no effect and ±100 for the full control effect; nearly all actives have a fitted effect of over 75% in size
Target sequence (Q96KQ7 913-1193 limits assumed): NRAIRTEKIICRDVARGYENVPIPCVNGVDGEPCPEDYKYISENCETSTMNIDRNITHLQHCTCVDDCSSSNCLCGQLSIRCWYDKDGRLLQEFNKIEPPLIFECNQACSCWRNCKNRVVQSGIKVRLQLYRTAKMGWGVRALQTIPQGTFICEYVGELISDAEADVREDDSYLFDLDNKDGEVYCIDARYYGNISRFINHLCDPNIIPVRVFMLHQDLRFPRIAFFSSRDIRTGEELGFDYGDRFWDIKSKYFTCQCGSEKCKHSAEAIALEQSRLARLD
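Methyltransferase reactions run at room temperature for 2 h (20 nM enzyme, 500 nM biotin-H3K9 peptide, 20 uM SAM) after a 15 min compound preincubation; product detected by AlphaScreen beads and anti-H3K9me1 antibody.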
HP1b chromo inh: inhibitors of HP1-beta chromodomain binding to methylated histone tails; AlphaScreen HP1-beta / biotin-H3K9me3 peptide binding; Potency, µM (highest dose often 114 µM), without a hit: at the top dose activity change, negative = inhibition, most hits filed as inhibitors; hit rate 0.56% among 390,000; AID 540317; note: nearly all actives have a fitted effect of over 70% in size
Target sequence (P83916 whole entry, looked up): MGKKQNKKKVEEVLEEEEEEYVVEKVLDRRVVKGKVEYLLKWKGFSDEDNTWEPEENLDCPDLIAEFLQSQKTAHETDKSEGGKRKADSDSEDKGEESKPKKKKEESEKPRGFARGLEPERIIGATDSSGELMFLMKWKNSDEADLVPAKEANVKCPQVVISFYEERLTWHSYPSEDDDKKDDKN
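AlphaScreen: HP1-beta (50 nM) preformed 30 min with biotin-H3(1-18)K9me3 peptide (50 nM) in PBS pH 7.4, 0.01% Tween-20. Compound added for 30 min at RT, then streptavidin donor/nickel chelate acceptor beads (10 ug/mL) for 30 min.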
* = called active by the depositor; ? = inconclusive; nt = not tested or not shown; ! = not active in a repeat; [ ] = remark or other dose. Calls come from the whole dose curve; as a rule, active = well fitted curve in the direction sought with a large enough effect; inconclusive = small, poorly fitted or top-dose-only effect, or another doubt; inactive = no such curve, though single readings can be large; an effect the other way counts as inactive or inconclusive. Potency is the fitted concentration of half-maximal effect.

SMILES	TDP1 block	JMJD2A Tudor inh	BAZ2B inh	Sfp PPTase inh	G9a block	HP1b chromo inh
CCOc1ccc(/C=N/Nc2ccccn2)cc1OC	8%	?	nt	56µM*	-9%	-14%
C/C=C(\C)C(=O)OC1[C@@H]2C=C3C4CC(=O)OC(c5ccoc5)[C@]4(C)CCC3[C@@](C)(C2=O)C(C(O)C(=O)OC)C1(C)C (some centres undefined)	7%[56.1 µM]	nt	nt	4%	-31%[2.33 µM]	nt
Cc1ccc(C)c(N2C(=O)CC(Cc3ccccc3)C2=O)c1 (centres undefined)	nt	1%	6%	19%	32%	40%
O=C(/C=C/c1cccs1)Nc1ccc(N2CCOCC2)c(S(=O)(=O)Nc2ccccc2Cl)c1	-3%	-33%	-8%	38%	?	8%
CC(=O)Nc1c(O)nc(SCC(=O)Nc2nnc(SCc3ccccc3)s2)[nH]c1=O	3%	?	?	35µM*	20µM*	7%
Cc1cccc(N2CCN(C(=O)C3CCN(C(=O)c4cc5sccc5n4C)CC3)CC2C)c1 (centres undefined)	2%	?	35µM*	nt	-37%[59 µM]	-15%
CCCNS(=O)(=O)c1ccc(CCC(=O)N2CCN(c3ccc(OC)cc3)CC2)cc1	1%	-24%	-31%	-12%	?	-7%
COc1ccc2c(c1)C(c1ccccc1OC)CC(=O)O2 (centres undefined)	13µM*	nt	nt	0%	35µM*	nt
COc1ccc(NC(C)=O)cc1NS(=O)(=O)c1cn(C)c(=O)n(C)c1=O	nt	-10%	79µM*	14%	-9%	45%
O=C(NC1CCCCC1)N1CCc2ccccc2C1	8%	-20%	-11%	13%	7%	-12%
COc1ccc(C(=O)N2CCC3(CCN(C)CC3)CC2)cc1	nt	nt	nt	3%	15%[12.7 µM]	nt
CCN1CCN(c2cc(C)c3cc(NC(=S)N4CCCC4)ccc3n2)CC1	2%	-18%	-3%	17%	?	23%
CN(C)/C=C/C1=CC(=O)CC(C)(C)C1	3%	-15%	-2%	23%	-35%	19%
O=S(=O)(NC1CCCCCCC1)c1ccccc1	nt	4%	-1%	1%	58%	49%
N#C/C(=C\c1ccc(-c2ccc(C(=O)O)cc2)o1)C(=O)NCC1CCCO1 (centres undefined)	56µM*	-17%	?	4%	10µM*	8%
CCCn1c(N)c(N(CCOC)C(=O)c2ccc(N3CCCC3=O)cc2)c(=O)[nH]c1=O	-1%	0%	5%	nt	56µM*	38%
O=C(N/N=C/c1cc(Cl)cc([N+](=O)[O-])c1O)c1cccc(S(=O)(=O)N2CCOCC2)c1	nt	40µM*	25µM*	nt	50µM*	-32%
COc1cc(OC)cc(-c2nnc(SCc3ccc(C(=O)O)cc3)o2)c1	6%	-24%	5%	50µM*	40µM*	10%
COCCCNc1oc(-c2ccccc2Cl)nc1C#N	1%	-22%	-39%	19%	?	-3%
Oc1nc(Nc2ccc(Cl)cc2Cl)sc1/C=C1\C=Nc2ccccc21	-3%	?	?	?	4.5µM*	?
CCOC(=O)[C@H]1[C@H]2COc3cc(OC)ccc3[C@@H]2N2C(=O)CN(CC3CCCO3)C(=O)[C@@]12C (some centres undefined)	-4%	-13%	9%	nt	2%[2.33 µM]	17%
CCC(=O)OCOc1ccc(/C=C2/CCC(CN(C)C)C2=O)cc1 (centres undefined)	nt	89µM*	nt	nt	nt	?
CC[n+]1c(/C=C/Nc2ccccc2)oc2ccc(OC)cc21	-3%	10%	-6%	5%	?	48%
O=[N+]([O-])c1ccccc1OCCCN1CCc2ccccc2C1	8%	-20%	-35%	16%	?	34%
CCCc1nc2nc(C)c(NS(=O)(=O)c3ccc4c(c3)CCCC4)c(=O)n2[nH]1	7%	-14%	3%	23%	-17%	28%
Cc1nnc(C)n1/N=C/c1cc(Br)ccc1O	1%	28µM*	7%	-22%	10µM*	2%
C#CCOCCOCCOCCNc1nc(N2CCN(C(=O)[C@H](CCC(=O)O)n3cc(C(N)Cc4ccc(O)cc4)nn3)CC2)nc(N2CCN(C(=O)[C@H](Cc3cc4ccccc4[nH]3)n3cc(C(N)CC(C)C)nn3)CC2)n1 (some centres undefined)	8%	nt	79µM*	9%	5%[12.7 µM]	nt
